# Source: PubChem (National Center for Advancing Translational Sciences (NCATS))
# An excerpt weighted towards active compounds, which were near 7% of everything screened.
# HP1b chromo inh: HTS for Inhibitors of HP1-beta Chromodomain Interactions with Methylated Histone Tails | Chromobox protein homolog 1 (Homo sapiens), P83916 | AlphaScreen HP1-beta / biotin-H3K9me3 peptide binding | Potency, µM (titrated, usually from 114 µM), without a hit: at the highest dose activity change, negative = inhibition, most hits filed as inhibitors | 0.56% of 390,000 active; further: potency means the concentration at half of the fitted maximal effect; nearly all actives have a fitted effect of over 70% in size
#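 Compound inhibition of the preformed complex between 50 nM HP1-beta and 50 nM biotinylated H3K9me3 peptide was read by AlphaScreen. Buffer was PBS pH 7.4 with 0.01% Tween-20. Incubations ran 30 min at room temperature, with 10 ug/mL donor/acceptor beads.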
# KAT2A inh: qHTS Assay for Inhibitors of GCN5L2; Histone acetyltransferase KAT2A (Homo sapiens), Q92830; GCN5L2 HAT assay, ThioGlo1 CoA-SH fluorescence; Potency, µM (top dose mostly 58.9 µM), without a hit: at the top dose activity change, negative = inhibition, hits mostly inhibitors; 0.21% of 390,000 active; further: potency means the concentration at half of the fitted maximal effect; on the % scale 0 is the no-effect control and ±100 the full control effect
#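 Fluorescence readout, Ex340nm/Em540nm: ThioGlo1 (50uM final) reacts with free CoA thiol released as 20nM GCN5L2 acetylates H3(1-25) peptide (75uM) using acetyl-CoA (70uM). Compound and enzyme sat 15 min beforehand; 20 min room-temperature reaction.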
# PI5P4Ka inh: qHTS for Inhibitors of phosphatidylinositol 5-phosphate 4-kinase (PI5P4K) | PI5P4Kalpha enzyme, ADP-Glo luminescence, 60 min; active compounds read low | max response, % | 1.2% of 330,000 active | AID 652105, 2013; active means max response of -50% or lower; inconclusive means between -30% and -50%; inactive means -30% or higher; further: value at the top dose of about 77 µM; on the % scale 0 is the no-effect control and ±100 the full control effect
#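 ADP-Glo luminescence end-point after a 60 min room-temperature kinase reaction. PI5P4Kalpha and substrate in HEPES pH 7.4 buffer with EGTA, 0.1% CHAPS and 5% DMSO; ATP at 5 microM final.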
# JMJD2A Tudor: qHTS Assay for Inhibitors of JMJD2A-Tudor Domain; Lysine-specific demethylase 4A (Homo sapiens), O75164; AlphaScreen JMJD2A-Tudor / H3K4me3 peptide binding; Potency, µM (series often up to 114 µM), for inactives: top-dose activity change, negative = inhibition, usual class: inhibitors; 4.4% of 390,000 active; AID 504339, 2011; further: potency means the concentration at half of the fitted maximal effect; on the % scale 0 is the no-effect control and ±100 the full control effect; nearly all actives have a fitted effect of over 50% in size
# Target sequence (O75164 whole entry, looked up, the tested form may be a part): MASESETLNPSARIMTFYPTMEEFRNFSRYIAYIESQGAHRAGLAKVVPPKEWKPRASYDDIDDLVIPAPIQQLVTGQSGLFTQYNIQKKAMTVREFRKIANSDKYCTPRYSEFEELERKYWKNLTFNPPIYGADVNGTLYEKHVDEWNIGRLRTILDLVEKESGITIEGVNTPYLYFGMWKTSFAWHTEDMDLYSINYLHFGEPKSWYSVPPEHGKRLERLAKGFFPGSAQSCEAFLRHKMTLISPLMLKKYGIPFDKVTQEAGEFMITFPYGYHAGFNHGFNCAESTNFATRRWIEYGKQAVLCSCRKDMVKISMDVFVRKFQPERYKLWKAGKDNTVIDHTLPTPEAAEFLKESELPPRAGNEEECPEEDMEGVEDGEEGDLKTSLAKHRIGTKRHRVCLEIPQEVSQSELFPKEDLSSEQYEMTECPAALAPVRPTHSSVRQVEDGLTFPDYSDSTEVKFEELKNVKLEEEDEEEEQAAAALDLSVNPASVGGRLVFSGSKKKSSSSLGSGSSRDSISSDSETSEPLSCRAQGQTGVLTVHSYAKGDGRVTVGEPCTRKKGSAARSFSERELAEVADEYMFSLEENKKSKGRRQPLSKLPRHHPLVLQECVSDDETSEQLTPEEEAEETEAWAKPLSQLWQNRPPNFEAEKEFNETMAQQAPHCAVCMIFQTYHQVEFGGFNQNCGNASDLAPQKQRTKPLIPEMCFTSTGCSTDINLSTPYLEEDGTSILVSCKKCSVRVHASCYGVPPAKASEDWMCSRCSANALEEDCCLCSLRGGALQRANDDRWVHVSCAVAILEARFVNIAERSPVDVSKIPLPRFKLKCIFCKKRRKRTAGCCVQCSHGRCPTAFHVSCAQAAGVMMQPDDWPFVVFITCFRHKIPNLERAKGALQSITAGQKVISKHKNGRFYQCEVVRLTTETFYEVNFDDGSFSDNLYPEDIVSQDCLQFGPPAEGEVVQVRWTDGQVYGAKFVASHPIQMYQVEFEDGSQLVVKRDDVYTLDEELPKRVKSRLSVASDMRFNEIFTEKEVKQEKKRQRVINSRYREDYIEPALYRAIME
# PLK1 PBD block: qHTS for Inhibitors of PLK1-PDB (polo-like kinase 1 - polo-box domain): Primary Screen. Serine/threonine-protein kinase PLK1 (Homo sapiens), P53350. Potency, µM, inactives show max response, negative = inhibition, most hits filed as inhibitors. Plk1 PBD binding of FITC phosphopeptide, fluorescence polarization. AID 720504, 2013. 2.8% of 360,000 active; further: potency means the concentration at half of the fitted maximal effect; series mostly up to about 57 µM; on the % scale 0 is the no-effect control and ±100 the full control effect; nearly all actives have a fitted effect of over 65% in size
# BAZ2B block: qHTS Assay for Inhibitors of BAZ2B; AlphaScreen BAZ2B-H3K14Ac peptide displacement; Potency, µM (series often up to 114 µM), for the others: at the top dose activity change, negative = inhibition, hits mostly inhibitors; 4.4% of 360,000 active; AID 504333, 2011; further: potency means the concentration at half of the fitted maximal effect; on the % scale 0 is the no-effect control and ±100 the full control effect; nearly all actives have a fitted effect of over 60% in size
#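 BAZ2B (50 nM) with biotin-H3(5-23)K14Ac peptide (50 nM) in PBS pH 7.4, 0.01% Tween-20, preformed 30 min, then compound 30 min at room temperature; top concentration 110uM. AlphaScreen streptavidin donor/nickel chelate acceptor beads (10 ug/mL final), 20 min dark, signal read.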
# The depositor's hits bear a star; ? = inconclusive; · = no result shown; [ ] = remark or other dose. Unless noted, the call rests on the fitted dose curve; in most records, active means well fitted curve in the direction sought with a large enough effect; inconclusive means small, poorly fitted or top-dose-only effect, or another doubt; inactive means no such curve, though single readings can be large; an effect the other way counts as inactive or inconclusive.
SMILES,HP1b chromo inh,KAT2A inh,PI5P4Ka inh,JMJD2A Tudor,PLK1 PBD block,BAZ2B block
Cc1[nH]c2ccccc2c1Cc1n[nH]c(=S)o1,10%,0%,-7,79µM*,?,-12%
Cc1ccc([C@@H]2CC=C(C(=O)O)[C@H](c3ccc(Cl)cc3)N2S(=O)(=O)c2ccc(C)cc2)cc1,60%,?,2,-13%,?,-14%
COc1cccc(C(=O)Nc2ccc3oc(-c4cccc5c(Br)cccc45)nc3c2)c1,56%,-4%,·,0%,·,8%
COCCn1c(C)cc(O)c(C(c2ccccc2)N2CCN(C)CC2)c1=O (stereo unspecified),15%[57 µM],-1%,·,-23%,·,-1%
COc1ccccc1NC(=O)Cn1c(=O)n(-c2cccc(C(C)=O)c2)c(=O)c2c3c(sc21)CN(C(C)=O)CC3,25%,-1%,·,-14%,·,-11%
Cc1ccc(C(=O)OCC(=O)Nc2ccccc2Cl)c(O)c1,-10%,2%,-17,-25%[11.4 µM],9.5µM*,2%
COc1ccc(S(=O)(=O)CC(=O)c2cc3cc(Br)ccc3oc2=O)cc1,-16%[57 µM],?,-75*,?,1.7µM*,45µM*
COc1cc(/C=C2\SC(=O)N(Cc3ccc(Cl)cc3)C2=O)cc([N+](=O)[O-])c1O,13µM*,-4%,-81*,8.9µM*,24µM*,16µM*
Cc1nc(SCC(=O)N2CC(=O)Nc3ccccc32)nc(C)c1C,30%,-6%,1,-13%,-9%,4%
O=S(c1ccccc1O)S(=O)c1ccccc1O (stereo unspecified),3.5µM*,·,-83*,0.79µM*,0.6µM*,·
CC(=NNc1nc2ccccc2o1)c1cc2ccccc2cn1,-17%,·,-6,10µM*,-6%,·
O=C1C(=O)N(c2ccccn2)C(c2cccc([N+](=O)[O-])c2)/C1=C(/O)c1ccc(Br)cc1 (stereo unspecified),25%,-12%,-2,-15%,-6%,-26%
CCOc1ccc(Nc2nc(NCC3CCCO3)c3ccccc3n2)cc1 (stereo unspecified),2%,-5%,-9,?,-7%,32µM*
Cn1cccc1C(=O)N1CCC2(CCN(Cc3nccs3)CC2)CC1,·,-7%,·,·,·,·
CC(C)(C)C(=O)Nc1ccc2c(c1)C(=O)C(=O)c1ccccc1-2,42%,·,·,5%,·,·
NS(=O)(=O)c1ccc(NC(=O)/C=C/c2ccco2)cc1,?,-4%,-63*,-28%,?,-29%
CCOc1cccc(/C=C2/NC(=O)N(CC(=O)Nc3cccc(C)c3)C2=O)c1O,14%,-15%,2,-4%,-23%,0%
COc1cccc(-c2cc(NC=O)c3ncc(-c4cccc(C(=O)N(C)C)c4)n3c2)c1,·,·,-68*,·,-24%,·
Cc1c(C(=O)N(Cc2ccc(Cl)cc2)CC2CCCO2)oc2ccc(F)cc12 (stereo unspecified),114%,-9%,·,63%,·,47%
COc1ccc(-c2csc(NC(=O)c3ccccc3NS(=O)(=O)c3ccc(C)cc3)n2)cc1,?,-29%,0,?,?,35µM*
COc1cc(Cl)ccc1OC1(C)CCN(Cc2cccn2-c2nccs2)C1 (stereo unspecified),·,·,-1,·,3%,·
COc1cc(OC)c(NC(=O)CCCNC(=O)Cn2cnc3sc(C)c(C)c3c2=O)cc1Cl,27%,-13%,-5,-7%,-2%,-29%
COc1ccccc1N=Nc1c(O)[nH]c2ccc(Br)cc12,-2%,-1%,0,45µM*,?,3%
O=C1NC(=O)/C(=C/c2ccc(-c3cccc([N+](=O)[O-])c3)o2)S1,-8%,-14%,-51*,?,?,?
CCc1oc2ccccc2c1C(=O)CCN1CCCCC1,39%,-6%,·,-22%,12µM*,8%
SMILES,HP1b chromo inh,KAT2A inh,PI5P4Ka inh,JMJD2A Tudor,PLK1 PBD block,BAZ2B block
C=CCn1c(CC(=O)OC)csc1=Nc1ccc(C(C)=O)cc1,-12%,0%,·,-12%,-3%,?
O=C(O)CCn1ccc2cc(S(=O)(=O)N3CCCCC3)ccc21,24%,0%,·,-17%,·,7%
CCc1nnc(NC(=O)C(=O)NCCOC(=O)c2ccccc2Cl)s1,12%,3.2µM*,·,?,-4%,34%
O=C(NC1CCCC1)C(c1ccncc1)N(C(=O)c1ccco1)c1ccc(F)c(Cl)c1 (stereo unspecified),28%,0%,-8,-7%,0%,3%
Oc1ccccc1-c1nc(NCc2ccco2)c2ccccc2n1,13%,-15%,8,-20%,-2%,-12%
CCOC(=O)C1(CCOc2ccccc2)CCN(C(=O)CCSC)CC1,35%,·,-1,3%,8%,·
C=CCn1c(=O)[nH]c(=O)c2c(N)c(C(=O)c3ccc(OC)cc3)sc21,27%,·,?,-21%,-3%,·
CCn1c2ccccc2c2cc(NC(C)=O)ccc21,25%,-4%,3,-28%,-2%,2%
COC(=O)[C@]12CCCCC=C1N(CCC1=CCCCC1)C(=O)[C@H](CC(=O)NCc1ccc(C)o1)C2,·,·,?,·,-9%,·
CSc1ccc(CN(C)CCc2ccccn2)cc1,?,-1%,2,25µM*,-20%,32µM*
CC1CCN(C(=O)CCn2c(=O)oc3ccc(Cl)cc32)CC1,·,·,-18,·,-19%,·
CCCCCn1c(NC(=O)c2ccco2)c(S(=O)(=O)c2ccc(C)cc2)c2nc3ccccc3nc21,24%,-28%,·,-15%,21µM*,-29%
Nc1ccc(-c2cc(NC=O)c3ncc(-c4cccc(C(F)(F)F)c4)n3c2)cn1,·,·,-55*,·,-7%,·
